Source: PubChem BioAssay
Tat export inh: E. coli Tat transport inhibition; E. coli MC4100 TorA-mCherry Tat export, fluorescence; inhibition, % at 10 µM; actives 0.036% (n = 340,000); AID 488895;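 active = mean replicate inhibition at least 50% and at least half of replicates individually reaching 50%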;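 note: exported cargo escapes ClpAP degradation while cytoplasmic cargo is degraded and loses fluorescence; 0% = median of neutral control wells and 100% = median of NaSCN control wells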
AddAB inh: less growth of phage-infected E. coli with AddAB. E. coli expressing H. pylori AddAB, absorbance growth. AID 435030. actives 0.29% (n = 330,000). inhibition, % at 11.9 µM; in the data active = inhibition above about 12%;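 note: 0% = vehicle wells of infected cells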
phage Ecoli inh: E. coli growth loss with phage present; actives 0.26% (n = 360,000); growth absorbance; inhibition, % at 11.9 µM; in the data active = inhibition above about 11%
E coli growth-1: counter-screen for AddAB inhibitors: E. coli growth inhibition; E. coli V3065 growth, OD600 absorbance, 18 h; inhibition, % at 11.9 µM; actives 0.27% (n = 330,000); AID 449728;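 active = inhibition above the campaign's mean inhibition across all tested compounds plus 3 SD, cut at about 9.9% in these data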;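 note: uninfected addAB+ strain grown without phage in ampicillin broth; 0% = DMSO wells and 100% = ciprofloxacin 0.95 µg/ml wells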
E coli growth-2: E. coli growth inhibition; Escherichia coli growth, OD600, 23 h; hits give low values; OD600 absorbance (concentration not given with the values); actives 0.21% (n = 330,000);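 active = OD600 absorbance below the run mean of sample wells minus 3.6 SD, in any replicate, cut at about 0.56 in these data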
RecBCD conf: growth loss of phage-infected V66 E. coli, RecBCD confirmation screen | inhibition, % at 11.9 µM | actives 45% (n = 890) | shares compounds with phage Ecoli inh | E. coli V66 + T4 2- phage, growth OD;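 active = mean inhibition over triplicates exceeding the hit threshold derived in the original primary screen, cut at about 11% in these data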
Ecoli viability: counter-screen for RecBCD inhibitors: inhibitors of bacterial viability; E. coli viability, absorbance (OD) growth; shares compounds with phage Ecoli inh; inhibition, % at 11.9 µM; actives 29% (n = 890); in the data active = inhibition above about 20%;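 note: E. coli strain V66 grown with compound alone and no phage infection; 0% = bacteria with DMSO vehicle only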
AddAB phage OD: growth loss of phage-infected AddAB E. coli, RecBCD counter-screen. shares compounds with phage Ecoli inh. E. coli expressing H. pylori AddAB + T4 phage, OD growth; gene 2 mutant T4, recBCD-deleted host. inhibition, % at 11.9 µM. actives 45% (n = 890). AID 651984;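 active = mean inhibition above the solvent-only control wells' mean plus 3 SD, cut at about 22% in these data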;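 note: higher means less bacterial growth from phage killing when AddAB is blocked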
The depositor's hits bear a star; · = no result given. A selection: hits, their analogues and other compounds. The true share with any hit is near 0.51%.

SMILES | Tat export inh | AddAB inh | phage Ecoli inh | E coli growth-1 | E coli growth-2 | RecBCD conf | Ecoli viability | AddAB phage OD
CC[n+]1c(/C=C/c2ccc(OC)c(OC)c2)ccc2ccccc21 | -2 | 3 | -1 | 0 | 0.65 | · | · | ·
CNC(=O)C1OC(n2cnc3c(NCc4cccc(I)c4)nc(Cl)nc32)C(O)C1O (centres undefined) | · | · | · | · | 0.69 | · | · | ·
CN(C)C=Nc1nc2nccc(-c3cccnc3)n2n1 | · | · | · | · | 0.68 | · | · | ·
CC(=NNC(=S)Nc1cccc(C)c1)c1ccccn1 | 1 | · | 14* | · | · | 16* | 15 | 21
Cc1[nH]nc(C(=O)NN=Cc2ccccc2Cl)c1N=NN(C)C | 0 | · | 14* | · | · | 8 | 10 | 42*
CC1CCN(C(=O)c2[nH]cnc2C(=O)NC(C)c2ccccc2)CC1 (centres undefined) | · | · | · | · | 0.68 | · | · | ·
COc1ccc(C(NC(C)=O)c2cc(Cl)c3cccnc3c2O)cc1OC (centres undefined) | -2 | 10 | 8 | 9 | · | · | · | ·
CCC(=O)NC(c1cc(Cl)c2cccnc2c1O)C1CC1 (centres undefined) | 5 | 8 | 14* | 11* | 0.68 | 3 | 5 | 7
CC(=NNC(=O)COc1cccc(Cl)c1)c1ccc2c(c1)OCCO2 | · | · | · | · | 0.69 | · | · | ·
Oc1c(Br)cc(Br)c2cccnc12 | -10 | · | 44* | · | · | 60* | 68* | 53*
Nc1nc2cc(Br)ccc2o1 | -16 | · | 14* | · | 0.65 | 11* | 11 | 28*
Nn1c(SCc2cccc(Br)c2)nnc1-c1ccncc1 | 9 | -3 | 100* | -5 | 0.65 | 2 | 2 | 0
CC1ON(C2CCCCC2)C2c3nc4ccccc4n3CC12 (centres undefined) | · | · | · | · | 0.67 | · | · | ·
COc1ccc(/C=C(/NC(=O)c2ccccc2)C(=O)NN=Cc2ccncc2)cc1 | · | · | · | · | 0.66 | · | · | ·
COc1cc(OC)c(C=NNC(=O)c2ccc(NC(C)=O)cc2)cc1Br | · | · | · | · | 0.74 | · | · | ·
N#Cc1c(Nc2ccccc2)[n+]([O-])c2ccc(Cl)cc2[n+]1[O-] | -4 | · | 13* | · | · | 16* | 17 | 49*
CC(C)NC(=S)NN=CC1=CCC2CC1C2(C)C (centres undefined) | · | · | · | · | 0.71 | · | · | ·
C#Cc1ccc(C2C=C(C(=O)O)OC(OCc3ccc(CO)cc3)C2)cc1 (centres undefined) | · | · | · | · | 0.68 | · | · | ·
CSc1nc(N)nc2c1ncn2CC(=O)NCC(c1ccccc1)c1ccccc1 | 4 | 1 | 2 | -2 | 0.7 | · | · | ·
COc1ccc(CCc2cc(OC)c(OC)c(OC)c2)cc1 | 4 | · | 0 | · | · | · | · | ·
COc1ccc(C(=O)CSc2nnc3ccc(-c4ccccn4)nn23)cc1 | -12 | 1 | 25* | 1 | 0.74 | -3 | -3 | -4
O=C(CSc1nc2ncc(Cl)cc2[nH]1)Nc1cccc(F)c1 | 7 | 6 | 12* | 5 | 0.61 | 7 | 8 | 3
Cc1c(C(=O)NNC(=O)c2ccccc2O)oc2ccccc12 | · | · | 13* | · | · | 6 | 8 | 8
O=C(NNS(=O)(=O)c1ccc(F)cc1)c1cc(Cl)ccc1O | 8 | · | 15* | · | 0.63 | -3 | -1 | 3
CN(C1CCCCC1)S(=O)(=O)c1ccc(NC(=O)c2ccc(Br)o2)cc1 | 6 | 2 | 4 | 0 | 0.74 | · | · | ·
SMILES | Tat export inh | AddAB inh | phage Ecoli inh | E coli growth-1 | E coli growth-2 | RecBCD conf | Ecoli viability | AddAB phage OD
CC1CN(C(C)CO)C(=O)c2cc(NC(=O)CCC(F)(F)F)ccc2OC1CN(C)C(=O)Nc1ccc2c(c1)OCO2 (centres undefined) | · | · | · | · | 0.71 | · | · | ·
Oc1cccc2ccc(Nc3ccccn3)nc12 | -15 | 12 | 12* | 18* | 0.62 | 6 | 9 | 5
O=C1NC(Cc2ccccc2)C(=O)N2C1C[C@@]1(Br)c3ccccc3N(S(=O)(=O)c3ccc(F)cc3)C21 (some centres undefined) | · | · | · | · | 0.71 | · | · | ·
FC(F)(F)c1cccc(NC(=S)NCc2ccc(Cl)cc2)c1 | -1 | 8 | 13* | 7 | 0.66 | 7 | 7 | 10
Nc1nc(=O)n(C2OC(CO)C(O)C2O)cc1F (centres undefined) | · | · | 21* | · | · | 26* | 21* | 53*
Cc1ccc(NC(=O)Nc2ccc(F)cc2)cc1Cl | 19 | 7 | 12* | 5 | 0.64 | 5 | 5 | 0
O=[N+]([O-])c1ccc(N2CCN(Cc3ccccc3)CC2)c2c1no[n+]2[O-] | · | · | 12* | · | · | 8 | 10 | 42*
CCOC(=O)c1c(-c2ccccc2)csc1NC(=O)CCN1C(=O)c2ccccc2C1=O | 1 | 5 | 3 | -1 | 0.72 | · | · | ·
O=C(COc1ccccc1C=C1SC(=O)NC1=O)Nc1ccccc1 | · | · | · | · | 0.69 | · | · | ·
CCOC(=O)c1ccc(-c2ccc(C=NNC(=O)Cc3nnc(N)s3)o2)cc1 | · | · | · | · | 0.64 | · | · | ·
O=C(C=Cc1cccs1)N1CCC2(CC1)Oc1ccc(F)cc1C(=O)C21CC(c2ccc(Cl)cc2)=NO1 (centres undefined) | · | · | · | · | 0.72 | · | · | ·
Cc1c(Cl)cccc1NC(=S)N1CCN(c2ncccn2)CC1 | -8 | 1 | 3 | -3 | 0.69 | · | · | ·
Cc1ccc(S(=O)(=O)N2CCOCC2)cc1NC(=O)CNCc1ccc(Cl)cc1Cl | -4 | 1 | 12* | -1 | 0.7 | 1 | 1 | 5
COC(=O)C(Cc1ccccc1)C(C)OS(N)(=O)=O (centres undefined) | · | · | · | · | 0.7 | · | · | ·
Cc1ccnc2c1ccc1cccnc12 | 2 | · | 14* | · | 0.37* | 13* | 17 | 17
CCOC(=O)C1=C(C)NC(=O)NC1c1ccc([N+](=O)[O-])o1 (centres undefined) | 1 | -2 | 1 | -2 | 0.69 | · | · | ·
COc1ccc(S(=O)(=O)N(CCC(N)=O)Cc2ccco2)cc1OC | 19 | 1 | 98* | -1 | 0.64 | -2 | -2 | -4
CCOC1OC(C(=O)NCc2nc3ccccc3[nH]2)=CC(C2CC2)C1CCCO (centres undefined) | · | · | · | · | 0.67 | · | · | ·
CCC[C@@H](CN1CCC[C@H]1CN1C(N)=NC[C@H]1C(C)C)N1C[C@@H]([C@H](C)CC)N(CCCC2CCCC2)C1=N | 10 | 2 | 1 | 1 | 0.65 | · | · | ·
C[n+]1ccccc1/C=C1\Sc2ccccc2N1CCO | -3 | 3 | 2 | 0 | 0.66 | · | · | ·
Oc1c(C(Nc2cccc(C(F)(F)F)c2)c2cccnc2)ccc2cccnc12 (centres undefined) | -5 | 0 | 12* | -2 | 0.69 | 3 | 4 | 9
CN(CC(=O)Nc1ccc(F)cc1)C(=O)CSc1nc2ncc(Cl)cc2[nH]1 | -3 | 0 | 3 | -2 | 0.7 | · | · | ·
NCC[C@H](O)C(=O)N[C@@H]1C[C@H](N)[C@@H](O[C@H]2O[C@H](CN)[C@@H](O)[C@H](O)[C@H]2O)[C@H](O)[C@H]1O[C@H]1O[C@H](CO)[C@@H](O)[C@H](N)[C@H]1O | 126* | · | 100* | · | · | 100* | 100* | 101*
O=C1c2cc(Cl)ccc2-c2c(O)cc(Cl)cc21 | 2 | · | 13* | · | 0.57 | 10 | 12 | 6
COc1ccc2c(c1[N+](=O)[O-])CCCC2=NOC(=O)c1ccccc1SC | · | · | · | · | 0.74 | · | · | ·
Cc1cc(=O)[nH]c(N=NC(=NNc2ccccc2C)c2ccccc2)n1 | · | · | · | · | 0.7 | · | · | ·
O=S(=O)(Oc1ccccc1)c1cccnc1 | 1 | -1 | 101* | -1 | 0.7 | -3 | -2 | -3
